According to PubChem BioAssay AID504834 (National Center for Advancing Translational Sciences (NCATS), 2011):
Screen size: about 320,000 compounds; about 22,000 (6.9%) were called active. Entries that show only a call come without a potency. Inconclusive results (about 27%) are left out. For the sample, actives were picked, then their nearest neighbours and some compounds at random. Values without a mark were called inactive. The call rests on the fitted dose curve; in most records, active means well fitted inhibition curve with a large enough effect; inconclusive means small, poorly fitted or top-dose-only effect, or another doubt; inactive means no such curve, though single readings can be large or run the other way.

Test: Primary qHTS for delayed death inhibitors of the malarial parasite plastid, 96 hour incubation
Settings: P. falciparum luciferase reporter growth; series mostly up to 28.7 µM
How it was run: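 Luminescence readout: decreased luciferase signal marks inhibited growth of reporter-expressing P. falciparum in infected red cells (2% hematocrit, 0.05% parasitemia final), exposed to compound two generations (96 h, 37 C, 5% CO2).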
Potency means the concentration at half of the fitted maximal effect.

Row | SMILES | Potency | activity change, negative = inhibition
1 | O=C(NC1CCN(Cc2ccccc2)CC1)c1cc(Br)c(Br)[nH]1 | 11.7 µM (active) | –
2 | Nc1nonc1-n1nnc(C(=O)N/N=C/c2ccc(Cl)cc2)c1-c1ccc2c(c1)OCO2 | 0.0657 µM (active) | –
3 | O=S(=O)(NCCS(=O)(=O)N1CCN(c2ccccc2)CC1)c1ccc(F)cc1 | inactive | –
4 | CC1CCCCC1NC(=O)COC(=O)Cc1ccc(Br)cc1 (stereo not drawn) | inactive | –
5 | Cc1nc2c(-c3ccc(F)cc3)c(C)nn2c(C)c1CCC(=O)N1CCN(c2ccccn2)CC1 | 7.38 µM (active) | –
6 | Cc1cc2oc(=O)cc(CN(C)Cc3ccc(OC(F)F)cc3)c2cc1Cl | 2.62 µM (active) | –
7 | Cc1cnc(CN(C)C(=O)CC2C(=O)NCCN2Cc2cccc(F)c2F)[nH]1 (stereo not drawn) | inactive | –
8 | COc1ccccc1N1CCN(C(=O)c2c(-c3c(Cl)cccc3Cl)noc2C)CC1 | inactive | –
9 | CCC(NC(=O)C1CCCC1)c1ccc(C)cc1 (stereo not drawn) | inactive | –
10 | Cc1ccc(-n2c(SCC(=O)NCc3ccc4c(c3)OCO4)nnc2-c2cccnc2)c(C)c1 | 9.28 µM (active) | –
11 | O=C(Nc1ccc2c(c1)CCC2)c1cccc(S(=O)(=O)Nc2ccccc2Cl)c1 | inactive | –
12 | CC(=O)Oc1ccc(-c2cccc(C(=O)N3CCCCC3)c2)cc1 | inactive | –
13 | O=C(c1ccco1)N1CCN(Cc2cccc(C(F)(F)F)c2)CC1 | inactive | –
14 | Cc1ccc(N2C(=O)C3C4C=CC(CC4)C3C2=O)cc1Br (stereo not drawn) | inactive | –
15 | COc1ccc(-c2nc(CS(=O)CC(=O)N3CCC4(CC3)OCCO4)c(C)o2)cc1 (stereo not drawn) | inactive | –
16 | COCCn1c(SCC(=O)Nc2ccc3c(c2)CCC3)nc2ccccc2c1=O | inactive | –
17 | CCc1nc2sc3c(Cl)ncnc3c2c2c1CCCC2 | inactive | –
18 | Cc1ccc(C(=O)CN2C(=O)NC3(CCc4ccccc43)C2=O)c(C)c1 (stereo not drawn) | inactive | –
19 | Cc1ccc(-c2cc(C(=O)NN)n[nH]2)o1 | inactive | –
20 | O=S(=O)(NCCc1ccccc1)c1ccccc1 | inactive | –
21 | CCn1cc(C(=O)N2CC(C)CC(C)C2)c(=O)c2cc(S(=O)(=O)N3CCCC3)ccc21 (stereo not drawn) | inactive | –
22 | Cc1ccc(N(NC(=O)C(C)(C)O)C(=O)c2ccccc2)cc1C | inactive | –

Row | SMILES | Potency | activity change, negative = inhibition
23 | CCCCC(=O)NNC(=S)NC(=O)C(c1ccccc1)c1ccccc1 | inactive | –
24 | Cn1nc(C(C)(C)C)c([N+](=O)[O-])c1C(N)=O | inactive | –
25 | COc1ccc(-c2nc(SCC(=O)N3CCCC3)n[nH]2)cc1 | inactive | –
26 | O=C(O)CC/C(=C\c1cc2c(cc1Br)OCO2)c1nc2ccccc2s1 | inactive | –
27 | COP(=O)(NS(=O)(=O)c1ccccc1)OC | 5.22 µM (active) | –
28 | O=C(NCCNc1ccc([N+](=O)[O-])cc1Cl)c1ccccc1F | inactive | –
29 | CC1=C(C(=O)OCc2ccccc2)C(c2ccc(C(F)(F)F)cc2)NC(=O)N1CCCCCC(=O)O (stereo not drawn) | 13.1 µM (active) | –
30 | COC(=O)c1[nH]c2ccc(Br)cc2c1NC(=O)Oc1ccccc1 | inactive | –
31 | CCn1c(SCC(=O)Nc2ccc(C)cc2)nc2nc3c(cc2c1=O)CCCC3 | 14.7 µM (active) | –
32 | O=C(O)CSCC(=O)Nc1ccc(C(F)(F)F)cc1 | inactive | –
33 | CCOc1ccccc1-c1cc(C(=O)N/N=C(\C)c2cccnc2)c2ccccc2n1 | inactive | –
34 | COc1cccc(COc2ccc(N(C)S(=O)(=O)c3ccccc3)cc2)c1 | inactive | –
35 | C=CCOc1ccc(/C=C/C(=O)OCC(=O)NC2CCCCCC2)cc1 | inactive | –
36 | O=C(NCc1ccccc1)c1ccc(CNc2c(N3CCCC3)c(=O)c2=O)cc1 | inactive | –
37 | Cn1ncc(Br)c1C(=O)NC1CCCC1 | inactive | –
38 | Cc1c(OC(C)C(=O)NCC2CCC(C(=O)O)CC2)ccc2c1oc(=O)c1ccccc12 (stereo not drawn) | 13.1 µM (active) | –
39 | Cc1nc2cc(NC(=O)Nc3cccc(F)c3)ccc2n1C | inactive | –
40 | COc1ccc(Nc2cc(=O)oc3ccccc23)cc1 | 2.62 µM (active) | –
41 | Cc1ccc(-c2nc(CS(=O)(=O)CC(=O)NCc3ccc4c(c3)OCO4)c(C)o2)cc1 | 14.7 µM (active) | –
42 | O=C(COC(=O)c1cccc(Cl)c1)Nc1ccc2[nH]c(=O)[nH]c2c1 | inactive | –
43 | CC(OC(=O)CCCc1c[nH]c2ccccc12)C(=O)Nc1ccc(S(N)(=O)=O)cc1 (stereo not drawn) | inactive | –
44 | CCN(CC(=O)Nc1ccc2c(c1)OCO2)S(=O)(=O)c1ccccc1 | inactive | –

Row | SMILES | Potency | activity change, negative = inhibition
45 | Cc1ccc(S(=O)(=O)c2c[nH]c3ccc(C)cc3c2=O)cc1 | inactive | –
46 | CCN(CC(=O)NCc1ccc(Cl)cc1)C(=O)c1c(C)noc1C | inactive | –
47 | CCCCN1CCNC1=S | inactive | –
48 | CCC(=O)Nc1ccc(C(=O)Nc2ccc3c(c2)C(=O)N(CC2CCCO2)C3=O)cc1 (stereo not drawn) | inactive | –
49 | CN(C)S(=O)(=O)c1cccc(C(=O)Nc2cccnc2)c1 | 3.29 µM (active) | –
50 | O=C(CCCN=C1NS(=O)(=O)c2ccccc21)OCC(=O)c1ccc(F)c(F)c1 | inactive | –
51 | Cc1ccc(CN(CC(=O)NC2CCCCC2)C(=O)c2csnn2)cc1 | inactive | –
52 | Cc1ccc(C)c(C(=O)COC(=O)Cn2[nH]c(=O)c3ccccc3c2=O)c1 | inactive | –
53 | O=C(N/C(=C/c1ccc(Cl)cc1)C(=O)N1CCCCC1)c1ccco1 | inactive | –
54 | CC(=O)c1ccc(N2CCN(C(=O)c3ccc(Cl)c(S(=O)(=O)NC4CC4)c3)CC2)c(F)c1 | inactive | –
55 | N/C(=N\OC(=O)COc1ccc([N+](=O)[O-])cc1)c1ccc(Br)cc1 | inactive | –
56 | O=C(NC1CCN(Cc2ccccc2)CC1)c1ccccc1F | – | 202% [at 5.75 µM]
57 | Cc1ccc2nc(-c3ccncc3)cc(C(=O)Nc3ccc4c(c3)OCCO4)c2c1 | inactive | –
58 | COc1cc(-c2cc(C(=O)OCC(=O)Nc3ccc4c(c3)OCO4)c3ccccc3n2)cc(OC)c1OC | inactive | –
59 | Cc1ccccc1NC(=S)N(CCCN1CCOCC1)Cc1cccs1 | 3.7 µM (active) | –
60 | COc1cccc(CNC(=O)c2nnn(CC(=O)Nc3cc(Cl)ccc3C)c2N)c1 | 3.7 µM (active) | –
61 | CN1CCN(CC(=O)Nc2cccc([N+](=O)[O-])c2)CC1 | inactive | –
62 | N#Cc1cccc(NC(=O)CCC2CCCC2)c1 | inactive | –
63 | COc1ccc(NC(=O)NC2CC3CCCC(C2)N3Cc2ccccc2)cc1 (stereo not drawn) | inactive | –
64 | COc1ccc(CCNC(=O)CSc2nc(-c3ccc(OC)c(OC)c3)ccc2C#N)cc1 | 10.4 µM (active) | –
65 | CCOc1ccc(C(=O)Nc2c3c(nn2-c2ccccc2)CS(=O)(=O)C3)cc1 | inactive | –
66 | CCOC1CCCCC1NS(=O)(=O)c1ccc(Cl)cc1 (stereo not drawn) | 9.28 µM (active) | –

Row | SMILES | Potency | activity change, negative = inhibition
67 | C/C(=N\NC(=O)c1cccnc1)c1ccc(-c2ccccc2)cc1 | inactive | –
68 | O=C(NC1CCCC1)C1CC(=O)N(c2ccc(F)cc2)C1 (stereo not drawn) | inactive | –
69 | FC(F)(F)c1cccc(Cc2noc(CN3CCC(N4CCCCC4)CC3)n2)c1 | inactive | –
70 | COc1ccc(C)cc1NC(=O)CCCN1C(=O)NC(C)(C)C1=O | inactive | –
71 | CCOC(=O)c1c(C)n(C)c2ccc(OC)c(NS(=O)(=O)CC)c12 | inactive | –
72 | CCOc1ccc(-c2n[nH]c(C)c2-c2ccccn2)c(O)c1 | inactive | –
73 | O=C(N/C(=C\c1ccc([N+](=O)[O-])cc1)C(=O)N1CCCCC1)c1ccco1 | inactive | –
74 | N#Cc1cccc(NC(=O)C2CCCN(C(=O)c3ccc(Cl)cc3)C2)c1 (stereo not drawn) | 9.28 µM (active) | –
75 | O=C(Nc1ccnn1C1CCN(Cc2cccc(OCCO)c2)CC1)C1CCCC1 | inactive | –
76 | CCc1noc(C)c1C(=O)N1CCCSC1=Nc1ccccc1OC | inactive | –
77 | COc1ccccc1C(=O)COC(=O)CNS(=O)(=O)c1ccc(NC(C)=O)cc1 | inactive | –
78 | C/C(=C\c1ccco1)CN1CCC(N2CCC(C(=O)N3CCOCC3)CC2)CC1 | 5.86 µM (active) | –
79 | COc1ccc(-c2n[nH]c(C)c2-c2ccccc2OC)c(O)c1 | 11.7 µM (active) | –
80 | CC(C)c1c(C(=O)N/N=C/c2ccc(-c3ccccc3)cc2)nnn1-c1nonc1N | inactive | –
81 | Cc1cccc(NC(=O)CSc2nnc(CCNC(=O)OC(C)(C)C)o2)c1C | inactive | –
82 | COc1ccc(C(=O)Nc2ccc(C3(C#N)CCCC3)cc2)cc1OC | inactive | –
83 | O=C(Nc1ccccn1)C1CCN(S(=O)(=O)c2ccccc2)CC1 | inactive | –
84 | NC(=O)c1cc(S(=O)(=O)N2CCCC2)ccc1OCc1ccc(F)cc1 | inactive | –
85 | COc1ccc(C(CC(=O)N2CCN(c3ccccc3)CC2)c2c(O)cc(OC)cc2OC)cc1 (stereo not drawn) | 11.7 µM (active) | –
86 | COc1cc(NC(=O)N2CCOCC2)cc(OC)c1 | inactive | –
87 | Cn1cnc([N+](=O)[O-])c1Nc1ccccc1O | inactive | –
88 | CCc1noc(C)c1C(=O)N1CCN(S(=O)(=O)c2cccc(C(F)(F)F)c2)CC1 | inactive | –

Row | SMILES | Potency | activity change, negative = inhibition
89 | CCOC(=O)c1c(S(=O)(=O)NCC(=O)Nc2ccc(C)cc2)c(C)n(C)c1C | inactive | –
90 | O=C(O)c1cc(S(=O)(=O)Nc2ccc3cn[nH]c3c2)ccc1Br | inactive | –
91 | CCOC(=O)C1=C(c2ccccc2)NC(=O)NC1c1cc(OC)c(OC)cc1OC (stereo not drawn) | inactive | –
92 | Cc1cc(NC(=O)CCC(=O)N(Cc2ccccc2)C(C(=O)NC2CCCC2)c2ccc(C)o2)no1 (stereo not drawn) | inactive | –
93 | CC(C)CCN1CCC(C)(NC(=O)c2ccccc2)C1=O (stereo not drawn) | inactive | –
94 | C/C(=N\NC(=S)NCc1ccccc1)c1ccc(Cl)cc1 | inactive | –
95 | COc1ccc(NC(=O)N2CCC(Cc3ccccc3)CC2)cc1 | inactive | –
96 | Cc1ccc(CN(CC(=O)NCC2CCCO2)S(=O)(=O)c2ccc(C)cc2)cc1 (stereo not drawn) | inactive | –
97 | COc1ccc(S(=O)(=O)NCC(c2ccco2)N2CCOCC2)cc1 (stereo not drawn) | inactive | –
98 | COc1ccc2oc(=O)cc(-c3cc4ccccc4o3)c2c1 | inactive | –
99 | COc1ccc(CCNc2ncnc3c2nnn3Cc2ccccc2)cc1 | 2.94 µM (active) | –
100 | CN(CC(=O)Nc1ccccc1Cl)C(=O)c1ccccc1SCC(=O)N1CCCC1 | inactive | –
101 | Clc1ccc(-c2csc(-c3ccncc3)n2)cc1 | 0.185 µM (active) | –
102 | COCCNC(=O)c1ccc2nc(Cc3ccc(OC)c(OC)c3)oc2c1 | inactive | –
103 | O=C(Nc1ccccc1)N1CCN(Cc2ccccc2)CC1 | inactive | –
104 | CC(OC(=O)CNC(=O)c1ccc(Cl)c([N+](=O)[O-])c1)C(=O)NCc1ccco1 (stereo not drawn) | inactive | –
105 | CCOC(=O)C1=C(c2ccccc2)NC(=O)NC1c1cc(OCC)c(O)c([N+](=O)[O-])c1 (stereo not drawn) | inactive | –
106 | COc1ccc(C(=O)NC2=NCCS2)c(OC)c1 | inactive | –
107 | COc1ccc(NC(=O)CCCC2CCCCC2)c(OC)c1 | inactive | –
108 | CCc1nc(Nc2ccc(NC(C)=O)cc2)c2oc3ccccc3c2n1 | inactive | –
